# Measured values reported in ChEMBL document CHEMBL4513141, “CO-ADD screening of NIH (USA) - Clinical Collection” (2021).
# Entries with a potency or affinity are not part of this list.
# Columns and labels:
# Klebsiella pneumoniae = conditions: Concentration 20 uM; ASSAY_TEST Inhibition of Bacterial Growth; detection method Absorption (OD600); MEDIA CAMHB; plate type 384well; NBS; CORNING #3640; time 18 hr
# Candida albicans = conditions: 20 µM
# Cryptococcus neoformans = conditions: Concentration 20 uM; ASSAY_TEST Inhibition of Fungal Growth; detection method Resazurin; Absorption (OD600-OD570); plate type 384well; NBS; CORNING #3640
SMILES,Inhibition (Klebsiella pneumoniae),Inhibition (Candida albicans),Inhibition (Cryptococcus neoformans)
COc1cc2nc(N3CCN(C(=O)C4CCCO4)CC3)nc(N)c2cc1OC (stereo unspecified) [TERAZOSIN],3.6%,3.05%,0.02%
CC(=O)O.CC(C)C[C@H](NC(=O)[C@@H](COC(C)(C)C)NC(=O)[C@H](Cc1ccc(O)cc1)NC(=O)[C@H](CO)NC(=O)[C@H](Cc1c[nH]c2ccccc12)NC(=O)[C@H](Cc1c[nH]cn1)NC(=O)[C@H]1CCC(=O)N1)C(=O)N[C@H](CCCNC(=N)N)C(=O)N1CCC[C@@H]1C(=O)NNC(N)=O,2.33%,2.52%,-3.07%
CNCCC=C1c2ccccc2CCc2ccccc21.Cl [NORTRIPTYLINE HYDROCHLORIDE],11.74%,1.73%,-10.6%
O=C([O-])c1cc(=O)c2c(OCC(O)COc3cccc4oc(C(=O)[O-])cc(=O)c34)cccc2o1.[Na+].[Na+] [CROMOLYN SODIUM],6.64%,2.62%,0.69%
CN(CCOc1ccc(CC2SC(=O)NC2=O)cc1)c1ccccn1.O=C(O)/C=C\C(=O)O (stereo unspecified) [ROSIGLITAZONE MALEATE],9.63%,0.75%,-9.6%
O=c1c(O[C@@H]2O[C@H](CO)[C@@H](O)[C@H](O)[C@H]2O)c(-c2ccc(O)c(O)c2)oc2cc(O)cc(O)c12 [ISOQUERCETIN],10.08%,1.9%,3.22%
COC(=O)[C@H](c1ccccc1Cl)N1CCc2sccc2C1 [CLOPIDOGREL],14.99%,2.18%,-8.15%
CN1CCN(C2=Nc3ccccc3Oc3ccc(Cl)cc32)CC1.O=C(O)CCC(=O)O [LOXAPINE SUCCINATE],7.32%,2.62%,-0.59%
CCOC(=O)[C@H](CCc1ccccc1)N[C@H]1CCc2ccccc2N(CC(=O)O)C1=O.Cl [BENAZEPRIL HYDROCHLORIDE],6.08%,3.12%,0.84%
CCCCCCCCCCC[C@@H](C[C@@H]1OC(=O)[C@H]1CCCCCC)OC(=O)[C@H](CC(C)C)NC=O [ORLISTAT],7.06%,1.01%,-4.7%
CN(C)C(=O)Oc1ccc[n+](C)c1.[Br-] [PYRIDOSTIGMINE BROMIDE],3.02%,1.97%,-8.97%
Cc1nc(=O)c2cc(CN(C)c3ccc(C(=O)N[C@@H](CCC(=O)O)C(=O)O)s3)ccc2[nH]1 [RALTITREXED],9.17%,2.26%,-0.58%
OC[C@H]1O[C@@H](Oc2cc(O)cc(/C=C/c3ccc(O)cc3)c2)[C@H](O)[C@@H](O)[C@@H]1O [PICEID],6.92%,3.19%,-0.2%
O=C(O)c1cc(/N=N/c2ccc(S(=O)(=O)Nc3ccccn3)cc2)ccc1O [SULFASALAZINE],2.94%,8.72%,5.13%
C[C@]12C[C@H](O)[C@H]3[C@@H](CCC4=CC(=O)CC[C@@]43C)[C@@H]1CC[C@@H]2C(=O)CO [CORTICOSTERONE],17.2%,2.69%,-3.25%
CSc1nc2cc(Cl)c(Oc3cccc(Cl)c3Cl)cc2[nH]1 [TRICLABENDAZOLE],-0.37%,7.82%,-2.96%
COc1cc(/C=C/c2ccc(O)cc2)cc(OC)c1 [PTEROSTILBENE],7.46%,3.65%,-0.34%
CN(C)CCN(Cc1ccccc1)c1ccccn1.Cl [TRIPELENNAMINE HYDROCHLORIDE],2.28%,5.56%,2.92%
CSc1ccc2c(c1)N(CCC1CCCCN1C)c1ccccc1S2.Cl (stereo unspecified) [THIORIDAZINE HYDROCHLORIDE],9.7%,4.12%,4.01%

SMILES,Inhibition (Klebsiella pneumoniae),Inhibition (Candida albicans),Inhibition (Cryptococcus neoformans)
CC(=O)O[C@@]12CO[C@@H]1C[C@H](O)[C@@]1(C)C(=O)[C@H](O)C3=C(C)[C@@H](OC(=O)[C@H](O)[C@@H](NC(=O)OC(C)(C)C)c4ccccc4)C[C@](O)([C@@H](OC(=O)c4ccccc4)[C@H]21)C3(C)C,11.64%,1.38%,-6.01%
CC(C(=O)[O-])c1ccc(CC2CCCC2=O)cc1.[Na+] (stereo unspecified) [LOXOPROFEN SODIUM],6.48%,2.26%,-10.19%
CC(C)C[C@H](NC(=O)[C@@H](O)[C@H](N)Cc1ccccc1)C(=O)O [UBENIMEX],12.45%,0.73%,-0.18%
CN(Cc1cnc2nc(N)nc(N)c2n1)c1ccc(C(=O)N[C@@H](CCC(=O)O)C(=O)O)cc1.O,9.2%,12.2%,-1.89%
Cl.O=C(c1ccc(OCCN2CCCCC2)cc1)c1c(-c2ccc(O)cc2)sc2cc(O)ccc12 [RALOXIFENE HYDROCHLORIDE],7.01%,0.43%,-13.3%
CC(C)OC(=O)CCC/C=C\C[C@@H]1[C@@H](CC[C@@H](O)CCc2ccccc2)[C@H](O)C[C@@H]1O [LATANOPROST],18.51%,0.35%,-2.04%
CS(=O)(=O)c1ccc(-c2cc(Br)sc2-c2ccc(F)cc2)cc1 [DUP-697],2.25%,5.12%,-8.07%
CCOC(=O)OC(C)OC1=C(C(=O)Nc2ccccn2)N(C)S(=O)(=O)c2ccccc21 (stereo unspecified) [AMPIROXICAM],12.2%,0.25%,-3.23%
CCC(=O)[N-]S(=O)(=O)c1ccc(-c2c(-c3ccccc3)noc2C)cc1.[Na+] [PARECOXIB SODIUM],7.5%,3.16%,-0.82%
Cc1ccc(-c2cc(C(F)(F)F)nn2-c2ccc(S(N)(=O)=O)cc2)cc1 [CELECOXIB],10.55%,2.46%,0.77%
CC[C@]1(O)C[C@@H]2CN(CCc3c([nH]c4ccccc34)[C@@](C(=O)OC)(c3cc4c(cc3OC)N(C=O)[C@H]3[C@@](O)(C(=O)OC)[C@H](OC(C)=O)[C@]5(CC)C=CCN6CC[C@]43[C@@H]65)C2)C1.O=S(=O)(O)O,3.74%,2.01%,-7.42%
Cc1cccc(C)c1NC(=O)C(C)N (stereo unspecified) [TOCAINIDE],13.74%,1.33%,0.27%
CCCc1nc(C(C)(C)O)c(C(=O)OCc2oc(=O)oc2C)n1Cc1ccc(-c2ccccc2-c2nnn[nH]2)cc1 [OLMESARTAN MEDOXOMIL],5.33%,4.08%,-0.73%
CC(=O)NS(=O)(=O)c1ccc(N)cc1 [SULFACETAMIDE],11.67%,1.53%,0.24%
CCOC(=O)[C@H](CCc1ccccc1)N[C@@H](C)C(=O)N1Cc2ccccc2C[C@H]1C(=O)O.Cl [QUINAPRIL HYDROCHLORIDE],14.37%,3.86%,-5.15%
Cl.NC12CC3CC(CC(C3)C1)C2 [AMANTADINE HYDROCHLORIDE],13.94%,3.06%,-3.67%
CCN1CCC[C@H]1CNC(=O)c1cc(S(N)(=O)=O)ccc1OC [LEVOSULPIRIDE],18.7%,2.16%,2.98%
CC[C@H](C)C(=O)O[C@H]1C[C@@H](C)C=C2C=C[C@H](C)[C@H](CC[C@@H]3C[C@@H](O)CC(=O)O3)[C@H]21 [LOVASTATIN],12.43%,17.1%,-5.68%
